The list is not random: actives were taken first. Their share in the collection is about 2.4%.
TLR4-MyD88 BLA = inhibitors of human TLR4-MyD88 binding; inhibition, % at 8.4 µM; AID 861; HeLa CL3-4 TLR4/MyD88 BLA complementation, FRET ratio; O00206+Q99836; actives 0.18% (n = 200,000); in the data active = inhibition above about 25%
NOD2-RIPK2 inh = blocks binding of human NOD2 to RIPK2; CHO BLA complementation NOD2-RIPK2, CCF4 ratio; O43353; actives 0.38% (n = 360,000); inhibition, % at 4.98 µM; in the data active = inhibition above about 21%
TLR9-MyD88 block = blocks human TLR9 binding to MyD88 | Q9NR96+Q99836 | CHO BLA complementation TLR9-MyD88, CCF4 FRET ratio | inhibition, % at 4.98 µM | actives 0.21% (n = 340,000) | AID 504734;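 active = inhibition above the mean over all tested compounds plus 3 SD, cut at about 21% in these data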
TMEM16A inh = inhibitors of mouse TMEM16A calcium-activated chloride channel; HEK293 TMEM16A/YFP iodide influx fluorescence, ionomycin; normalized B-score (activity score, 25-100; higher = stronger inhibition) at 10 µM; actives 1.2% (n = 310,000);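 active = ratio plate-corrected score three or more library SD toward inhibition, starting fluorescence score within five deviations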;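 note: score derived from kinetic fluorescence span divided by baseline fluorescence per well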
Target sequence (Q8BHY3 whole entry, looked up): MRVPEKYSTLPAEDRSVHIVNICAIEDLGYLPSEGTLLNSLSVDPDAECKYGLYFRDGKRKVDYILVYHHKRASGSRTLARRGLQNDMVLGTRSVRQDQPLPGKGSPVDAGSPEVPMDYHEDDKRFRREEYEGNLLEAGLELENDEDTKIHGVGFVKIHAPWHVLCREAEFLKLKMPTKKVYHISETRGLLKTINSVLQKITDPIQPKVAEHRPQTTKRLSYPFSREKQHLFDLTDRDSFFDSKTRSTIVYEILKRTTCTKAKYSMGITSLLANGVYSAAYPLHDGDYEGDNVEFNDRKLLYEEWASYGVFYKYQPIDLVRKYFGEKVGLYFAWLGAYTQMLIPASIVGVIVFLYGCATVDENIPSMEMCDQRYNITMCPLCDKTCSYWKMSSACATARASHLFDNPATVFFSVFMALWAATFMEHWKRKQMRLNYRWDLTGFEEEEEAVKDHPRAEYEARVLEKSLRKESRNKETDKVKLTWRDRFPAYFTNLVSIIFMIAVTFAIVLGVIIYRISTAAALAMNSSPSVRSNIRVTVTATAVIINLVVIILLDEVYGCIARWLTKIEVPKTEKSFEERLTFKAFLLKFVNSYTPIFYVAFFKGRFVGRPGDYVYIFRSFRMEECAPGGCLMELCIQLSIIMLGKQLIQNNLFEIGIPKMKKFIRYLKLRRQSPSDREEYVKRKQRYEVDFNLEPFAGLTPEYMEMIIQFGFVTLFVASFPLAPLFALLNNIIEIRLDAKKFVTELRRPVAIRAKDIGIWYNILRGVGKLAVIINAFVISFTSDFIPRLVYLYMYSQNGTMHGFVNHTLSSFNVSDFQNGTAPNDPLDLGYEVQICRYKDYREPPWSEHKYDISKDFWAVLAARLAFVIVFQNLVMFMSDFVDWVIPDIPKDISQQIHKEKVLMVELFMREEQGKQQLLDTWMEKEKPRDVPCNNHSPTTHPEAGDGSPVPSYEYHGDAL
ANO1 activ = activates or potentiates the mouse TMEM16A chloride channel | Q8BHY3 | AID 623877 | B-score at 10 µM | HEK293 TMEM16A/YFP-H148Q/I152L, iodide quench fluorescence; active compounds read low | actives 0.3% (n = 340,000);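 active = fluorescence-ratio B-score plate-corrected deviation score at least 3 library SD below zero, with starting fluorescence score within 5 deviations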;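 note: channel opened by trigger with iodide after compound preincubation; score built on the fluorescence ratio of max minus min over baseline; more negative score means more quench and so TMEM16A activation or potentiation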
m5-HT2A agonist = mouse HTR2A agonism via beta-arrestin recruitment; P35363; CHO-K1 mHTR2A beta-arrestin complementation, luminescence; percent of 30 µM serotonin response; activation, % at 7.6 µM; actives 0.66% (n = 360,000); AID 624169;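 active = activation above a run cutoff, the mean activation of all tested compounds plus 3 SD, cut at about 14% in these data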
NOD2-RIPK2 conf = NOD2-RIPK2 interaction inhibition confirmed | shares compounds with NOD2-RIPK2 inh | CHO cells, NOD2-RIPK2 BLA complementation, CCF4 FRET | inhibition, % at 4.98 µM | actives 70% (n = 1,200);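 active = mean inhibition across replicates above a set limit taken from the earlier primary screen, cut at about 21% in these data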
NOD2 BLA counter = counter-screen for NOD2-RIPK2 interaction inhibitors: BLA reporter; inhibition, % at 4.98 µM; CHO BLA reporter, CCF4 FRET ratio, counterscreen; actives 57% (n = 1,200); shares compounds with NOD2-RIPK2 inh; AID 624371;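 active = mean inhibition above the low-control mean inhibition plus three low-control SD, cut at about 11% in these data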
Each line names hits and unclear results; the compound was inactive in the other large screens (follow-up assays come after a bar, where shown); ! = a repeat was not active.

O=C(NC1CCCC1)c1cc2nc(-c3ccccc3)cc(-c3ccccc3)n2n1	none (no result: TLR4-MyD88 BLA)
Cc1ccc(CNC(=O)C2CCN(S(=O)(=O)c3c(C)noc3/C=C/c3ccco3)CC2)cc1	none
CC1(c2ccc3ccccc3c2)NC(=O)N(CC(=O)N2CCCC(C(F)(F)F)C2)C1=O (configuration not stated)	NOD2-RIPK2 inh 27.6 (no result: TLR4-MyD88 BLA, TMEM16A inh) | NOD2-RIPK2 conf inactive | NOD2 BLA counter inactive
O=C(c1ccc(Cl)c(S(=O)(=O)N2CCCCC2)c1)N1CCCCC1	none (no result: TLR4-MyD88 BLA)
CCOc1cccc(C(=O)NNC(=O)C2C3C=CC(C3)C2C(=O)O)c1 (configuration not stated)	none (no result: TLR4-MyD88 BLA)
Cc1cc(-c2ccco2)c(C#N)c2nc3ccccc3n12	NOD2-RIPK2 inh 22.4 | NOD2-RIPK2 conf inactive | NOD2 BLA counter 14.8
CCO[C@H]1OC(C(=O)N2CCN(Cc3ccc4c(c3)OCO4)CC2)=C[C@@H](c2csc3ccccc23)[C@@H]1CCCO	NOD2-RIPK2 inh 22.5 | NOD2-RIPK2 conf inactive | NOD2 BLA counter inactive
O=C1OCCN1CC(=O)N1CCc2c([nH]c3ccccc23)C1c1ccccn1 (configuration not stated)	NOD2-RIPK2 inh 22.1 | NOD2-RIPK2 conf inactive | NOD2 BLA counter inactive
Cc1cc2c(c(=O)o1)C(c1cccs1)C(C#N)=C(N)O2 (configuration not stated)	none
Cc1ccc(S(=O)(=O)c2ccc([N+](=O)[O-])cn2)cc1	NOD2-RIPK2 inh 70.5 (no result: TLR4-MyD88 BLA) | NOD2-RIPK2 conf 54.1 | NOD2 BLA counter inactive
C=C1C(=O)C23CCC4C(C)(C(=O)OC)CCCC4(C)C2CCC1(O)C3 (configuration not stated)	NOD2-RIPK2 inh 79, ANO1 activ -8.6 (no result: TLR4-MyD88 BLA, TMEM16A inh) | NOD2-RIPK2 conf 88 | NOD2 BLA counter 21
COc1cc(C(=O)OCC(=O)NCCC2=CCCCC2)ccc1OCC(C)C	none (no result: TLR4-MyD88 BLA)
CCOc1cc(C2C3=C(CCCC3=O)N(CCC(=O)O)C3=C2C(=O)CCC3)ccc1OS(=O)(=O)c1ccc(C)cc1	none
O=c1cc2c(nn1Cc1cccc([N+](=O)[O-])c1)-c1ccccc1CC2	none
O=c1oc(-c2ccccc2)cc(Cl)c1Cl	NOD2-RIPK2 inh 60 (no result: TLR4-MyD88 BLA) | NOD2-RIPK2 conf 57 | NOD2 BLA counter inactive
Cc1cc(C(=O)CN2C(=O)c3cccc(N)c3C2=O)c(C)n1Cc1cccs1	NOD2-RIPK2 inh 23.8 | NOD2-RIPK2 conf 28.8 | NOD2 BLA counter 41.8
COC(=O)c1ccc(NC(=O)C2CCCN2C(=O)OCc2ccccc2)cc1 (configuration not stated)	none (no result: TLR4-MyD88 BLA)
O=C(Nc1ccc(Cl)cc1)Nc1ccc2c(c1)N1CCN=C1S2	NOD2-RIPK2 inh 21.6 | NOD2-RIPK2 conf 36.1 | NOD2 BLA counter 19.2
CC(=O)OC[C@]12CC[C@H]3[C@@](C)(CC[C@H]4C(C)(C)CCC[C@]34C)[C@@H]1CC(C1=CC(=O)OC1O)O2 (some centres not stated)	NOD2-RIPK2 inh 46 (no result: TLR4-MyD88 BLA, TLR9-MyD88 block, TMEM16A inh, ANO1 activ) | NOD2-RIPK2 conf 49 | NOD2 BLA counter 21
Cc1cccc(CS(=O)(=O)c2ncc(Cl)c(C(=O)NCc3ccccc3)n2)c1	NOD2-RIPK2 inh 56.9 (no result: TLR4-MyD88 BLA) | NOD2-RIPK2 conf 69.0 | NOD2 BLA counter 14.9
CC(=O)N1c2ccc(S(=O)(=O)NCC3CCC(C(=O)NCc4ccc(C)cc4)CC3)cc2CC1C (configuration not stated)	none (no result: TLR4-MyD88 BLA)
COc1cc(CC(=O)NCC(C)(C)N2CCOCC2)cc(OC)c1OC	NOD2-RIPK2 inh 38 (no result: TLR4-MyD88 BLA) | NOD2-RIPK2 conf inactive | NOD2 BLA counter inactive
O=C(Nc1ccc(F)cc1)c1nn(-c2ccccc2)c(=O)cc1Cl	NOD2-RIPK2 inh 36 (no result: TMEM16A inh) | NOD2-RIPK2 conf 40 | NOD2 BLA counter inactive
COc1cccc(C(=O)NCCS(=O)(=O)N2CCN(C(=O)c3ccco3)CC2)c1	none (no result: TLR4-MyD88 BLA)
Cc1cccc2c(N=O)c(O)n(CCc3ccccc3)c12	NOD2-RIPK2 inh 25.9 (no result: TLR4-MyD88 BLA) | NOD2-RIPK2 conf 25.1 | NOD2 BLA counter 13.8
O=C1C=C(c2ccccc2)C(=O)N1Nc1ccccc1	NOD2-RIPK2 inh 48.6 | NOD2-RIPK2 conf 78.0 | NOD2 BLA counter inactive
Cc1cc2nc(-c3nnnn3Cc3ccccc3)c(=O)[nH]c2cc1C	NOD2-RIPK2 inh 23.3 (no result: TLR4-MyD88 BLA, TLR9-MyD88 block, TMEM16A inh, ANO1 activ) | NOD2-RIPK2 conf inactive | NOD2 BLA counter 14.7
CN(C)Cc1c(O)ccc2cc(-c3nc4ccccc4n3C)c(=O)oc12	NOD2-RIPK2 inh 31.4 (no result: TLR4-MyD88 BLA) | NOD2-RIPK2 conf 32.6 | NOD2 BLA counter 57.7
Cc1cc(C=C2C(=O)c3ccccc3C2=O)c(C)n1-c1ccccc1	none
O=C(Nc1ccon1)c1ccc(N2CCCCC2)c([N+](=O)[O-])c1	none
CSCC(=O)Nc1nc(-c2ccc3c(c2)OCCO3)cs1	none
O=C(CN(c1cccc(C(F)(F)F)c1)S(=O)(=O)c1ccc(Cl)c([N+](=O)[O-])c1)NCc1ccc(F)cc1	NOD2-RIPK2 inh 23.3 | NOD2-RIPK2 conf 28.9 | NOD2 BLA counter inactive
COCCNC(=S)N1CCC(c2nc(-c3ccc(N(C)C)cc3)no2)CC1	none
COc1ccc(N2C(=O)CC3(CCCC3)CC2=O)cc1	none
CC(C)C(=O)Nc1nnc(SCC(=O)NCC2CCCO2)s1 (configuration not stated)	none
CCc1ccc(Nc2n[n+](-c3ccccc3)c(-c3ccc(N(CC)CC)cc3)s2)cc1	NOD2-RIPK2 inh 28.7 (no result: TLR4-MyD88 BLA) | NOD2-RIPK2 conf 69.0 | NOD2 BLA counter 75.6
O=C(CSc1ccc([N+](=O)[O-])cc1)Nc1cccc(S(=O)(=O)N2CCOCC2)c1	NOD2-RIPK2 inh 41 (no result: TLR4-MyD88 BLA, TMEM16A inh) | NOD2-RIPK2 conf inactive | NOD2 BLA counter inactive
CCCCNc1c(-c2ccc(SC(C)CC)cc2)nc2ccccn12 (configuration not stated)	NOD2-RIPK2 inh 21.7!, TMEM16A inh 100 (no result: TLR4-MyD88 BLA) | NOD2-RIPK2 conf inactive | NOD2 BLA counter 16.2
COC(=O)CCCN1C(=O)NC(c2ccc(-c3ccccc3)cc2)C(C(=O)OCc2ccccc2)=C1C (configuration not stated)	none (no result: TLR4-MyD88 BLA, TMEM16A inh, ANO1 activ)
COc1ccc(NC(=O)C(c2ccc(C#N)cc2)n2c(=O)c(-c3cc4ccccc4[nH]3)nc3ccccc32)cc1 (configuration not stated)	NOD2-RIPK2 inh 56 (no result: TLR4-MyD88 BLA, TLR9-MyD88 block, TMEM16A inh, ANO1 activ) | NOD2-RIPK2 conf 54 | NOD2 BLA counter 72
O=C(CN1C(=O)CSc2ccc(S(=O)(=O)N3CCOCC3)cc21)NCCc1ccccc1	none (no result: TLR4-MyD88 BLA, TMEM16A inh, ANO1 activ)
CC1OC2CC(=O)OC2C2=C1C(=O)c1c(O)cccc1C2=O (configuration not stated)	NOD2-RIPK2 inh 70.2 (no result: TLR4-MyD88 BLA, TLR9-MyD88 block, TMEM16A inh, ANO1 activ) | NOD2-RIPK2 conf 77.2 | NOD2 BLA counter inactive
Cc1[nH]nc(-c2cccnc2)c1N=NN(C)C	NOD2-RIPK2 inh 37 (no result: TLR4-MyD88 BLA, TMEM16A inh) | NOD2-RIPK2 conf inactive | NOD2 BLA counter inactive
O=C(Nc1ccccc1)C1=C[C@@H](c2ccc(C(F)(F)F)cc2)C[C@@H](OCc2ccc(CO)cc2)O1	NOD2-RIPK2 inh 21.7 | NOD2-RIPK2 conf inactive | NOD2 BLA counter inactive
O=C(CCn1c(=O)c2ccccc2n(CC(=O)N2CCN(c3ccccc3)CC2)c1=O)NCc1ccco1	none
